# Source: the supplement of paper PMC6555819
# What was measured:
# Assay in all cases: PBM binding z-score (relative to random genomic background probes); higher = stronger binding; sequences stand for … in GC…GCGATTGACAGCGTAGAATGAAGG
# [1] = test system: FXR:RXRa (NR concentration 270 nM, RXRa partner concentration 90 nM)
# Summary of the method: (§1)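 For binding z-scores, the reference was random background probes on custom Agilent 4×180K protein-binding microarrays. These arrays were incubated 1 h with ligand-free nuclear receptor dimers in PBS pH 7.4, 2% milk, 0.02% Triton X-100, 1 mM DTT, 0.2 mg/mL BSA and 0.4 mg/ml salmon testes DNA. Fluorescence was scanned after antibody detection of each partner (one per run) and regression-normalized.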
# [2] = test system: LXRa:RXRa (NR concentration 270 nM, RXRa partner concentration 90 nM)
# Summary of the method: as §1
# [3] = test system: LXRa homodimer (NR concentration 270 nM)
# Summary of the method: as §1
# [4] = test system: LXRb:RXRa (NR concentration 270 nM, RXRa partner concentration 90 nM)
# Summary of the method: as §1
# [5] = test system: LXRb homodimer (NR concentration 270 nM)
# Summary of the method: as §1
# [6] = test system: PPARa:RXRa (NR concentration 270 nM, RXRa partner concentration 90 nM)
# Summary of the method: as §1
# [7] = test system: PPARg:RXRa (NR concentration 180 nM, RXRa partner concentration 90 nM)
# Summary of the method: as §1
# [8] = test system: PPARg:RXRa 270nM:90nM, anti-RXR (NR concentration 270 nM, RXRa partner concentration 90 nM)
# Summary of the method: as §1
# [9] = test system: PPARg:RXRa 30nM:10nM, anti-RXR (NR concentration 30 nM, RXRa partner concentration 10 nM)
# Summary of the method: as §1
# [10] = test system: PPARg:RXRa 90nM:30nM, anti-RXR (NR concentration 90 nM, RXRa partner concentration 30 nM)
# Summary of the method: as §1
# [11] = test system: PPARg:RXRa DBDmut IVT, anti-RXR (DBD mutation: RXRa K156A/R161A, NR concentration 270 nM, RXRa partner concentration 90 nM)
# Summary of the method: as §1
# [12] = test system: PPARg:RXRa IVT, anti-PPARg (NR concentration 270 nM, RXRa partner concentration 90 nM)
# Summary of the method: as §1
# [13] = test system: PPARg DBDmut:RXRa IVT, anti-PPARg (DBD mutation: PPARg1 K132A/R137A, NR concentration 270 nM, RXRa partner concentration 90 nM)
# Summary of the method: as §1
# [14] = test system: PPARg DBDmut IVT, anti-PPARg (DBD mutation: PPARg1 K132A/R137A, NR concentration 270 nM)
# Summary of the method: as §1
# [15] = test system: PPARg homodimer (NR concentration 180 nM)
# Summary of the method: as §1
# [16] = test system: PXR:RXRa (NR concentration 270 nM, RXRa partner concentration 90 nM)
# Summary of the method: as §1
# [17] = test system: PXR homodimer (NR concentration 270 nM)
# Summary of the method: as §1
# [18] = test system: RARa:RXR (NR concentration 270 nM, RXRa partner concentration 90 nM)
# Summary of the method: as §1
# [19] = test system: RARa homodimer (NR concentration 270 nM)
# Summary of the method: as §1
# [20] = test system: RARb:RXRa (NR concentration 270 nM, RXRa partner concentration 90 nM)
# Summary of the method: as §1
Sequence,PBM binding z-score [1],PBM binding z-score [2],PBM binding z-score [3],PBM binding z-score [4],PBM binding z-score [5],PBM binding z-score [6],PBM binding z-score [7],PBM binding z-score [8],PBM binding z-score [9],PBM binding z-score [10],PBM binding z-score [11],PBM binding z-score [12],PBM binding z-score [13],PBM binding z-score [14],PBM binding z-score [15],PBM binding z-score [16],PBM binding z-score [17],PBM binding z-score [18],PBM binding z-score [19],PBM binding z-score [20]
AGAATGAGGTTACCAAAGAACAGGGAAACGCTTG,1.88,5.18,-0.214,2.35,-0.334,3.32,2.51,2.41,1.03,1.71,3.61,3.21,0.635,0.163,0.531,1.06,0.0622,1.64,0.0488,2.11
ACTAGTTCGTCAGCTGAGGTCACACACAATTCGG,3.55,3.53,2.68,4.09,0.796,4.03,1.75,2.28,0.594,1.5,0.735,2.22,0.493,1.22,2.47,5.11,2.76,4.66,1.82,3.52
AGTCCAAGTTCATCTAGGTAACGTAAGATATGCT,3.42,3.23,1.19,1.62,0.287,2.59,1.45,1.61,0.523,0.991,0.673,2.16,1.06,0.824,1.01,3.95,5.64,1.67,0.0751,3.3
GCTAGCAGGCCATTTCGGTCACTCAATGACGGGC,-0.325,-0.482,-0.0904,-0.799,-0.792,-0.343,0.224,-0.461,-0.633,-0.697,0.656,0.325,-0.625,-0.867,-0.364,-0.577,-0.577,-0.28,-1.42,1.07
ATGTGTAGGTTATCGGGTCATTCAGTTTGCGCAT,3.54,3.13,1.9,3.3,1.26,4.08,4.09,4.29,1.54,3.43,4.63,5.37,1.53,2.39,3.67,4.09,9.38,4.11,2.56,2.75
CGTCCAAGGTCAGCTGGTCAGTGAAAGCGACGTG,5.24,3.28,-0.407,2.31,-0.208,3.99,2.08,2.85,0.432,1.47,2.4,2.17,0.5,-0.832,2.63,2.67,-0.135,3.24,1.47,4.79
CAAACTAGGTCACCCGAAGGTCAAAGTCCGCATG,6.1,6.03,4.86,5.07,1.57,6.24,9.64,8,5.77,7.5,8.43,8.81,7.92,7.09,11.1,6.02,2.67,7.7,3.95,5.29
CAAACTAGGTCACAGATGTCAAAGTCCGTGCGTA,3.99,3.51,0.769,2.81,0.443,5.44,8.76,7.33,5.52,7.25,8.74,8.85,3.45,2.75,2.09,2.47,0.19,3.24,1.17,4.17
TCTTGTAGATCAATCGAGGTTAAGAAAGTGCGCT,1.32,3.01,0.075,1.49,0.176,1.73,-0.311,1.51,2.7,2.4,1.91,1.31,0.666,0.595,0.306,2.74,0.235,1.75,0.262,0.661
TCATGTAGATCAGCAGGTTAAGAAAGCTGGCCAA,-0.0707,0.39,-0.338,0.259,-0.58,0.606,-0.175,1.5,2.67,2.16,1.87,0.284,-0.501,-0.804,0.238,0.193,0.00655,0.125,-0.0627,0.286
ACTATTAGTTAACTTAGGGCAACCGATACGACGC,0.0468,1.21,0.294,0.256,0.392,0.281,1,0.361,0.616,0.282,0.0765,0.837,0.677,1.02,0.328,0.418,0.13,0.582,0.421,0.959
TAGCCTAGGTCAGGCGGGCCAGTATAGTGTCGGC,1.07,0.958,-0.477,0.401,-0.892,1.55,0.363,0.51,-0.814,-0.109,0.604,1.7,-0.617,-0.515,-0.227,0.158,-0.632,0.923,-0.619,3.16
CAAACTCGGTCAAAGGTCAAAGTCGAGCCAACCA,7.73,6.98,6.36,6.72,3.13,7.67,12.9,10.9,11.8,12.5,5.71,7.61,1.95,3.41,6.43,6.69,2.5,8.37,3.33,5.43
CCTAGCAGGCCAGGGTCAATCAAGCATTTCGCTT,3.41,2.94,-0.348,3.36,-1.18,4.23,0.925,1.66,-0.329,0.705,0.298,0.837,-1.44,-2.02,1.08,3.43,-0.3,4.4,0.17,2.72
